Data as given in PubChem BioAssay (NCATS).
“And” between values parts separate entries of the source, which are not always exact repeats. Equal entries are not always repeated. Results filed as inconclusive are left out. The source made the active and inactive calls. Unless noted, calls come from the whole dose curve; as a rule, active = well fitted curve in the direction sought with a large enough effect; inconclusive = small, poorly fitted or top-dose-only effect, or another doubt; inactive = no such curve, though single readings can be large; an effect the other way counts as inactive or inconclusive.

How the values were obtained:
[1] = molecular target: Glucocorticoid receptor (Homo sapiens) (UniProt P04150); assay: qHTS assay for small molecule agonists of glucocorticoid receptor signaling (AID 588532; active = well fitted curve in the direction sought with a large enough effect in the signal ratio, with a control signal flat; the % refers to the signal ratio;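 note: 100% = dexamethasone at 0.1 µM and 0% = DMSO only wells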); conditions: HeLa MMTV-bla, beta-lactamase ratio, agonist, 18 h; stronger effect = higher value; percent of dexamethasone control, DMSO zero
In short: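 Quantitative HTS using CellSensor MMTV-bla HeLa cells in charcoal/dextran-treated serum; compounds tested up to 92 uM. After 18 h at 37 C, CCF4 dye reported reporter induction.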

[2] = qHTS assay for small molecule antagonists of peroxisome proliferator-activated receptor delta signaling (AID 588535); conditions: HEK293T PPARd-UAS-bla, beta-lactamase FRET ratio, 18 h; 460 nm channel;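 note: cells co-treated with a PPAR-delta agonist as stimulator during compound exposure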
In short: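 Antagonist-mode qHTS using GeneBLAzer PPAR-delta-UAS-bla HEK293T cells; compound exposure 18 hrs at 37 C over a titration. Ratiometric CCF4 fluorescence at 460/530 nm; concentration-response points fitted to the Hill equation.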

[3] = molecular target: Peroxisome proliferator-activated receptor gamma (Homo sapiens) (UniProt P37231); assay: qHTS assay for small molecule agonists of peroxisome proliferator-activated receptor gamma signaling (AID 588536; active = well fitted curve in the direction sought with a large enough effect in the signal ratio, with a control signal flat, not every such curve was filed as active; the % refers to the signal ratio;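 note: 0% = DMSO basal wells and 100% = rosiglitazone at 2 µM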); conditions: HEK293 PPARg-UAS-bla, beta-lactamase ratio, 16 h, percent of rosiglitazone response, DMSO as zero; series mostly up to 76.7 µM
In short: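 Cells were plated and held 6–6.5 h at 37 C, then compounds were added as a titration series. After a further 16 h, CCF4 dye was loaded for 2 h at room temperature and emission at 460/530 nm recorded.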

[4] = molecular target: Peroxisome proliferator-activated receptor gamma (Homo sapiens) (UniProt P37231); assay: qHTS assay for small molecule antagonists of peroxisome proliferator-activated receptor gamma signaling (AID 588537; active = well fitted inhibition curve with a large enough effect in the signal ratio, with a control signal flat, not every such curve was filed as active; the % refers to the signal ratio;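 note: reporter cells co-stimulated with 50 nM rosiglitazone agonist during compound treatment; % of control where 0% means no effect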); conditions: HEK293 PPARg-UAS-bla, beta-lactamase ratio, antagonist mode; series mostly up to 76.8 µM
In short: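 Cell-based beta-lactamase assay; GW9662 served as the antagonist control. Stimulation used rosiglitazone, final 50 nM, 16 h, 37 C.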

[5] = molecular target: Vitamin D3 receptor (Homo sapiens) (UniProt P11473); assay: qHTS assay for small molecule antagonists of vitamin D receptor signaling (AID 588541; calls by dose curve;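 note: receptor activated by calcitriol during compound treatment; % is set by controls: 0 for no effect and ±100 for the full control effect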); conditions: HEK293T VDR-UAS-bla, beta-lactamase ratio, antagonist mode; series mostly up to 76.7 µM
In short: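 Antagonist-mode beta-lactamase reporter assay: HEK293T VDR-UAS-bla cells were exposed to titrated compound alongside 1-alpha,25-dihydroxyvitamin D3 at 3 nM final for 16 h. Values were normalized to the 50 nM agonist control and DMSO basal, with IC50 and efficacy from Hill equation fits.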

[6] = molecular target: Vitamin D3 receptor (Homo sapiens) (UniProt P11473); assay: qHTS assay for small molecule agonists of vitamin D receptor signaling (AID 588543; calls by dose curve;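 note: 0% = DMSO basal and 100% = reference agonist control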); conditions: HEK293T VDR-UAS-bla, beta-lactamase ratio, 16 h; series mostly up to 76.8 µM
In short: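 Agonist-mode beta-lactamase reporter: HEK293T VDR-UAS-bla cells in charcoal-stripped 2% FBS, compound series 16 h 37 C, CCF4 2 h RT. EC50 from Hill fit, scaled against DMSO and 50 nM calcitriol control.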

[7] = qHTS assay for small molecule agonists of retinoid X receptor alpha signaling (AID 588544; calls by dose curve;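 for activation: 0% = DMSO basal wells and 100% = reference agonist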); conditions: HEK293T RXRa-UAS-bla, beta-lactamase reporter, 18 h; 530 nm emission
[8] = molecular target: Retinoic acid receptor RXR-alpha (Homo sapiens) (UniProt P19793); assay: as above; conditions: HEK293T RXRa-UAS-bla, beta-lactamase reporter, 18 h; series mostly up to 76.7 µM
[9] = molecular target: Thyroid hormone receptor beta (Homo sapiens) (UniProt P10828); assay: qHTS assay for small molecule agonists of thyroid hormone receptor beta signaling (AID 588545; calls by dose curve); conditions: TR-UAS-bla GripTite HEK 293, beta-lactamase ratio, agonist mode, 18 h; series mostly up to 76.7 µM
In short: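 In this cell-based screen, titrated compounds act on HEK 293 cells held in medium with 2% charcoal/dextran FBS, NEAA and pyruvate for 18 hrs at 37 C. Responses are expressed relative to T3 (10 nM) as 100% and basal DMSO as 0%.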

[10] = qHTS assay for small molecule antagonists of retinoid X receptor alpha signaling (AID 588546; active = well fitted inhibition curve with a large enough effect in the signal ratio, with a control signal flat, not every such curve was filed as active; the % refers to the signal ratio;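 note: cells stimulated with 9-cis-retinoic acid as agonist; % is set by controls: 0 for no effect and ±100 for the full control effect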); conditions: HEK293T RXRa-UAS-bla, beta-lactamase ratio, antagonist mode; measured here: W530 green channel, cytotoxicity proxy
In short: (§1)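 Beta-lactamase reporter inhibition, read as CCF4 fluorescence ratio (ex 405, em 460/530 nm) after 2 h at RT. HEK293T UAS-bla cells, 2500/well, were stimulated with 9-cis-RA at 500 or 100 nM final alongside test compound for 18 h at 37 C.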

[11] = molecular target: Retinoic acid receptor RXR-alpha (Homo sapiens) (UniProt P19793); assay: as above; conditions: HEK293T RXRa-UAS-bla, beta-lactamase ratio, antagonist mode
In short: as §1

[12] = qHTS assay for small molecule activators of the p53 signaling pathway (AID 651743; active = well fitted activation curve with a large enough effect in the signal ratio, not every such curve was filed as active; the % refers to the signal ratio; note: % of control where 0% means no effect); conditions: HCT-116 p53RE-bla, beta-lactamase FRET ratio, 16 h; activation: stronger effect = higher value
In short: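 A beta-lactamase reporter under p53 response element control, stably carried by HCT-116 cells, reported pathway activation. Test compounds were applied for 16 hours at 37 C, and fluorescence was measured 2 hours after adding the B/G FRET substrate.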

[13] = molecular target: Peroxisome proliferator-activated receptor alpha (Homo sapiens) (UniProt Q07869); assay: qHTS assay for small molecule agonists of the peroxisome proliferator-activated receptor alpha (PPARalpha) signaling pathway (AID 651778); conditions: PathHunter PPARalpha complementation, chemiluminescence, 6 h; max response: stronger effect = higher value; note: potency is the fitted concentration of half-maximal effect; for max response: % of control where 0% means no effect
In short: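 Chemiluminescence from complemented enzyme reported PPARalpha activation in cells after 6 hr of compound treatment at 37 C. The detection reagent was incubated for 60 min at room temperature, and compounds were scored as agonists.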

[14] = qHTS assay for small molecule agonists of the antioxidant response element (ARE) signaling pathway measured by Nrf2-dependant transcriptional activity (AID 720636; active = well fitted curve in the direction sought with a large enough effect in the repeat runs; an effect the other way counts as inactive or inconclusive;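 note: HepG2 cells with an ARE-driven luciferase reporter; % of control where 0% means no effect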); conditions: ARE-luc HepG2, Nrf2 luciferase reporter, 16 h; series mostly up to 92.4 µM
In short: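 Nrf2-dependent transcription is measured in ARE-luc HepG2 cells: compound is applied for 16 hr at 37 C after a 6 hr attachment period, and luciferase activity is quantified by luminescence using ONE-Glo.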

[15] = qHTS assay for small molecule agonists of the antioxidant response element (ARE) signaling pathway measured by Nrf2-dependant transcriptional activity - cell viability counter screen (AID 720653; active = well fitted curve in the direction sought with a large enough effect in the repeat runs; an effect the other way counts as inactive or inconclusive; note: potency is the fitted concentration of half-maximal effect; for max response: % is set by controls: 0 for no effect and ±100 for the full control effect); conditions: ARE-bla HepG2 viability, CellTiter-Glo ATP luminescence, 16 h; max response: stronger effect = lower value
In short: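 Cytotoxicity counter screen: intracellular ATP quantified by CellTiter-Glo luminescence in the same ARE-bla HepG2 plates, after 16 h compound exposure and a 2 h beta-lactamase substrate step.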

[16] = qHTS assay for cell viability of HEK293 cells (AID 743288); conditions: ATP luminescence (CellTiter-Glo), 18 h; max response: stronger effect = lower value; note: nearly all actives have a fitted effect of over 50% in size; note: potency is the fitted concentration of half-maximal effect; for max response: % is set by controls: 0 for no effect and ±100 for the full control effect
In short: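 Readout is luciferase-coupled ATP content (CellTiter-Glo luminescence, 30 min room temperature) as a measure of metabolically competent cells. Parental HEK293 cells were plated 5 h or more before compound addition, then treated 18 h at 37 C.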

[17] = qHTS assay for cell viability of the p53RE-bla HCT-116 cell line (AID 743292); conditions: p53RE-bla HCT-116 viability, ATP luminescence, 16 h; series mostly up to 95 µM; note: nearly all actives have a fitted effect of over 55% in size; note: potency is the fitted concentration of half-maximal effect
In short: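 ATP-based luminescence, 16 h compound exposure at 37 C, p53RE-bla HCT-116 cells at 4,000/well.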

[18] = qHTS assay for environmental chemicals that activate the Aryl hydrocarbon Receptor (AhR) signaling pathway (AID 651777); conditions: 1A2-DRE human hepatoma cells, luciferase, 24 h; activation: stronger effect = higher value; note: % of control where 0% means no effect; nearly all actives have a fitted effect of over 15% in size
In short: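 Reporter gene assay: hepatoma cells with DRE/CYP1A2-luciferase, 24 hr compound incubation at 37 C, 5% CO2, luminescence after One-Glo (30 min, RT).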

[19] = molecular target: Nuclear receptor subfamily 1 group I member 2 (Rattus norvegicus) (UniProt Q9R1A7); assay: qHTS assay for small molecule activators of the rat pregnane X receptor (rPXR) signaling pathway (AID 651751; call rule not given here; note: 0% is about no effect); conditions: rPXR reporter cells, luciferase (One-Glo), 24 h
[20] = qHTS assay for small molecule activators of the human pregnane X receptor (PXR) signaling pathway (AID 720659; call rule not given here; note: 0% is about no effect); conditions: DPX-2 HepG2 CYP3A4-luciferase, 24 h; series mostly up to 92.3 µM

Nuclear receptor subfamily 1 group I member 2 (Rattus norvegicus), sequence (Q9R1A7 whole entry, looked up): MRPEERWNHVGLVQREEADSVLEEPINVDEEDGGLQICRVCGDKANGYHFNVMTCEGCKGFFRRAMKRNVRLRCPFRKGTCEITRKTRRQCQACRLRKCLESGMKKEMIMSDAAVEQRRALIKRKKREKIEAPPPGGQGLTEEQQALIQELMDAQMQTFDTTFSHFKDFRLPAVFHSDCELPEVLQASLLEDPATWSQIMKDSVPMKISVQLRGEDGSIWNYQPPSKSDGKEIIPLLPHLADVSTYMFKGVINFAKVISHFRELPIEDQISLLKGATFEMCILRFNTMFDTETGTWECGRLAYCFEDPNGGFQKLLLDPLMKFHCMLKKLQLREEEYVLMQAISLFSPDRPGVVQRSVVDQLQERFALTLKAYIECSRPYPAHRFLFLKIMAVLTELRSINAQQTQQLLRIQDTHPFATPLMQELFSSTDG
Peroxisome proliferator-activated receptor alpha (Homo sapiens), sequence (Q07869 whole entry, looked up): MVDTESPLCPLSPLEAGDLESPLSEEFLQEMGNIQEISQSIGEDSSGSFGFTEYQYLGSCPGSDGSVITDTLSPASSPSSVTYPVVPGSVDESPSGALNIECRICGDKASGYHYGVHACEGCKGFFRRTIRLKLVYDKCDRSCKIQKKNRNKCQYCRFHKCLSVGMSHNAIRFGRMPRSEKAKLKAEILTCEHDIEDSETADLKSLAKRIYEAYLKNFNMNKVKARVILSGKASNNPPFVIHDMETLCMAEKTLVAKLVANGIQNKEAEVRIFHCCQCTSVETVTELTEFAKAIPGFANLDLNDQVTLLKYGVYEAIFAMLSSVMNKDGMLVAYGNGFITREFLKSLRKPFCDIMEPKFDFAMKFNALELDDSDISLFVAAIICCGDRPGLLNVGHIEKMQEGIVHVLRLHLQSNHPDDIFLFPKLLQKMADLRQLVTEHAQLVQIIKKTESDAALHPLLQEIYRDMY
Vitamin D3 receptor (Homo sapiens), sequence (P11473 whole entry, looked up): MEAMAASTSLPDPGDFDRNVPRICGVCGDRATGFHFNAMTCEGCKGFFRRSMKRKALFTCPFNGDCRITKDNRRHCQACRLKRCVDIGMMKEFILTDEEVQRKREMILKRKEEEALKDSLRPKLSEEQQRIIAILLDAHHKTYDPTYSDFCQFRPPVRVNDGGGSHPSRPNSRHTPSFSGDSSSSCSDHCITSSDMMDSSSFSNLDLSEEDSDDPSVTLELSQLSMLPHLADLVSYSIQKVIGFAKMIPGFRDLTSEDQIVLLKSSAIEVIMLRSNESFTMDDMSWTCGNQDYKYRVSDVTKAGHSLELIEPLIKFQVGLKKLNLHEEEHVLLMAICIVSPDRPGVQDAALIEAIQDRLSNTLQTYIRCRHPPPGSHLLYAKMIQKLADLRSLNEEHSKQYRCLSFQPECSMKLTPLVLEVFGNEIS
Glucocorticoid receptor (Homo sapiens), sequence (P04150 whole entry, looked up): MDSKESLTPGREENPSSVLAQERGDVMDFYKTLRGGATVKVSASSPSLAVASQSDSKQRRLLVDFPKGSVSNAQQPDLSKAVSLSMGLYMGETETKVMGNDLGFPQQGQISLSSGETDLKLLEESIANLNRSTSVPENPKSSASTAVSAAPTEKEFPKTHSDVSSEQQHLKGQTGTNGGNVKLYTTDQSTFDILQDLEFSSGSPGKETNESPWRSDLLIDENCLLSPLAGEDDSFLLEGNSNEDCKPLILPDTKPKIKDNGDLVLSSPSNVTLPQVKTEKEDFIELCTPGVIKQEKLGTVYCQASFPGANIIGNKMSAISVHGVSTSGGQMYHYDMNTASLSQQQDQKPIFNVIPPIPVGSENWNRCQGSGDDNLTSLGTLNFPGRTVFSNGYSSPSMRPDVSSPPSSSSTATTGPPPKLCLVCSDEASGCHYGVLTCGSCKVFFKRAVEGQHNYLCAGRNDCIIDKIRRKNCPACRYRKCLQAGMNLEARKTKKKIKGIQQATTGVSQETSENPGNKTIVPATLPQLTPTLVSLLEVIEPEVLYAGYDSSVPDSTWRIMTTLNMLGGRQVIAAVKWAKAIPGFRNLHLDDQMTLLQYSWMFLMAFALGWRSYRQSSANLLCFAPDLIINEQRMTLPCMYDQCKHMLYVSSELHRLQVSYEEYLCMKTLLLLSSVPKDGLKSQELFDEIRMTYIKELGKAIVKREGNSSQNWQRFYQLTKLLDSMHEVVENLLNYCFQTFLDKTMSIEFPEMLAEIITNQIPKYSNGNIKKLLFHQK
Peroxisome proliferator-activated receptor gamma (Homo sapiens), sequence (P37231 whole entry, looked up): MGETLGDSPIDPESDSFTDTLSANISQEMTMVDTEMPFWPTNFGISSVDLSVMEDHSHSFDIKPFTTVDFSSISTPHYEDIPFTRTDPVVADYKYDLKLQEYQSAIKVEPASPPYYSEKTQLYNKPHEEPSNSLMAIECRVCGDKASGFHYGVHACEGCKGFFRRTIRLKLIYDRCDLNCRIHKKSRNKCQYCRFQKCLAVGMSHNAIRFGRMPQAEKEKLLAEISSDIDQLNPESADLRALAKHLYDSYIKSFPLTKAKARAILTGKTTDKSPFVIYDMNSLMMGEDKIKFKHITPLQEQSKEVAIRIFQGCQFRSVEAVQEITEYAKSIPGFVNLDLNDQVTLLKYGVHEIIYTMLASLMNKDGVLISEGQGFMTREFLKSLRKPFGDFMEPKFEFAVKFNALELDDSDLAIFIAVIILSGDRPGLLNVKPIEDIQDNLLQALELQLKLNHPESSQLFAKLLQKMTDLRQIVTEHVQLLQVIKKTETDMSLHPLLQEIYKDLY
Thyroid hormone receptor beta (Homo sapiens), sequence (P10828 whole entry, looked up): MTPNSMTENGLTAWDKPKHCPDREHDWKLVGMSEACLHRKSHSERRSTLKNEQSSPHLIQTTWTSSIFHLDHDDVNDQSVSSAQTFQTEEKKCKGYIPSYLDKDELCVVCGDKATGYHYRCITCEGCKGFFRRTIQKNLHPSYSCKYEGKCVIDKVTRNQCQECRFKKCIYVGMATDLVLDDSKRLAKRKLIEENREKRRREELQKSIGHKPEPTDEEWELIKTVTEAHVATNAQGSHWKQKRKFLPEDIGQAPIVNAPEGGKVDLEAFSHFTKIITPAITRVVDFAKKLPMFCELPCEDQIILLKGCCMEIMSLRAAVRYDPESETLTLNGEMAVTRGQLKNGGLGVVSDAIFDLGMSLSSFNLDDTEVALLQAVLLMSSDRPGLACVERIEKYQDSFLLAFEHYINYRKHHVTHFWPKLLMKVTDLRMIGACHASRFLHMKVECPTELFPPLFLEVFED
Retinoic acid receptor RXR-alpha (Homo sapiens), sequence (P19793 whole entry, looked up): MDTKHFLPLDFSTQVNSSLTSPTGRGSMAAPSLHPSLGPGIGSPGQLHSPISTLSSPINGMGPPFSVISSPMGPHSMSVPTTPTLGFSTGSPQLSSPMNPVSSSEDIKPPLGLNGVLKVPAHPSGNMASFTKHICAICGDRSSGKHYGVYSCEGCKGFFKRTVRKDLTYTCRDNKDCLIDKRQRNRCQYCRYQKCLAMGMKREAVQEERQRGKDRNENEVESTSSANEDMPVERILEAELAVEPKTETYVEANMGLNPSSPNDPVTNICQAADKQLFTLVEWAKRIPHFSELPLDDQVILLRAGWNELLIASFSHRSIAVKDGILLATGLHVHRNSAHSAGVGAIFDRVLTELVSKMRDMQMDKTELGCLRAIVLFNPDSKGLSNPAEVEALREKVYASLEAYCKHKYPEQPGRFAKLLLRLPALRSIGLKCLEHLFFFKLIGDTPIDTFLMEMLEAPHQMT

CC(C)(C)[C@H](O)[C@H](Cc1ccc(Cl)cc1)n1cncn1
9.09%: max response [10]
27.4%: max response [2]
inactive: activation [1] -0.93% | outcome [3] | Potency [4] | Potency [5] | outcome [6] | Potency [8] | Potency [9] | max response [11] -30.2% | activation [12] -1.23% and -2.31% | max response [13] -0.299% and 2.68% | Potency [14] | max response [15] -1.92% and -9.33% | max response [16] -20.8% and -24.1% | Potency [17]
-4.23%: max response [7]

CCCCCCCCCCCC(=O)OC
inactive: activation [1] -11.5% | outcome [6] | activation [18] 1.82% | max response [13] 2.34%
active: Potency [15] 35.5 µM | Potency [16] 25.1 µM | Potency [17] 28.2 µM

CCC(C)OC(=O)N1CCCCC1CCO (stereo not given)
-14.7%: max response [7]
inactive: outcome [3] | Potency [4] | Potency [5] | outcome [6] | Potency [8] | Potency [9] | max response [11] 3.95% | activation [12] -2.97% | activation [18] 1.16% | max response [13] -1.06% | Potency [14] | max response [15] -23.7% | max response [16] -6.27% | Potency [17] | max response [19] -1.56% | outcome [20]
49.3%: max response [2]
-13%: max response [10]

CCCCC(CC)COC(=O)/C=C\C(=O)OCC(CC)CCCC (stereo not given)
1.27%: max response [7]
14.1%: max response [2]
inactive: activation [1] -2.45% | outcome [3] | Potency [5] | outcome [6] | Potency [8] | max response [11] 1.08% | activation [12] -1.03% | activation [18] 0.172% | max response [13] -0.882% | Potency [14] | max response [15] -2.59% | max response [16] -2.82% | Potency [17] | max response [19] -1.19% | outcome [20]
-16.2%: max response [10]

CC(C)(C)c1ccc(C(=O)O)cc1
-7.4%: max response [10]
0.0983%: max response [7]
29.8%: max response [2]
inactive: activation [1] -3.04% | outcome [3] | Potency [5] | outcome [6] | Potency [8] | Potency [9] | max response [11] -3.02% | activation [12] -4.37% | activation [18] 2.5% | Potency [14] | max response [15] 14.5% | max response [16] -3.22% | Potency [17] | max response [19] -0.15% | outcome [20]

O=C(O)c1cc2ccccc2cc1O
2.59%: max response [10]
18.1%: max response [7]
inactive: Potency [4] | Potency [5] | outcome [6] | Potency [8] | Potency [9] | max response [13] 7.01% | max response [15] -1.53% | max response [16] -12.6% | Potency [17] | max response [19] 0.928%

C1=C/CC/C=C/CC/C=C/CC/1
inactive: activation [1] 2.01% | outcome [3] | Potency [4] | Potency [5] | outcome [6] | Potency [9] | max response [11] -14.4% | activation [12] -6.28% | max response [13] 0.0417% | Potency [14] | max response [15] -8.56% | max response [16] -8.62% | Potency [17] | max response [19] 13.1% | outcome [20]
18.8%: max response [2]
5.63%: max response [10]

C=C(C)C(=O)OCC[N+](C)(C)C
8.9%: max response [2]
7.2%: max response [7]
inactive: outcome [3] | Potency [4] | Potency [5] | outcome [6] | Potency [8] | Potency [9] | activation [18] -2.41% | max response [13] -2.12% | Potency [14] | max response [15] 1.93% | max response [16] -15.2% | Potency [17] | max response [19] 0.4% | outcome [20]

CO[Si](CCCNCCN)(OC)OC
40.3%: max response [2]
inactive: outcome [3] | Potency [4] | Potency [5] | outcome [6] | Potency [8] | Potency [9] | max response [11] 2.04% | Potency [14] | max response [15] 2.71% | max response [16] -6.23% | Potency [17] | max response [19] 4.5% | outcome [20]
-7.95%: max response [10]
7.5%: max response [7]

CO[Si](CCCOCC1CO1)(OC)OC (stereo not given)
active: Potency [13] 39.8 µM
-16.2%: max response [7]
-4.61%: max response [10]
inactive: activation [1] -3.61% | outcome [3] | Potency [4] | Potency [5] | outcome [6] | Potency [8] | Potency [9] | max response [11] -3% | activation [12] 1.09% | activation [18] -0.88% | Potency [14] | max response [15] -2.05% | max response [16] -2.39% | Potency [17]
37.6%: max response [2]

CCOCCOCCOC(C)=O
inactive: activation [1] -7.35% | outcome [3] | Potency [5] | outcome [6] | Potency [8] | Potency [9] | max response [11] 7.1% | activation [12] 1.91% | activation [18] -0.223% | max response [13] 0.0175% | Potency [14] | max response [15] 2.87% | max response [16] 0.368% | Potency [17] | max response [19] 0.7% | outcome [20]
-12.8%: max response [10]
31.4%: max response [2]
0.881%: max response [7]

CCCCCCCCCCCC[N+](C)(C)[O-]
inactive: activation [1] 6.56% | outcome [3] | Potency [4] | Potency [5] | outcome [6] | Potency [9] | activation [12] 1.24% | activation [18] 9.07% | max response [13] 0.14% | max response [15] -6.24% | max response [16] -22.6% | Potency [17]
-19.7%: max response [2]
